Shown are actives, neighbours in structure and some others; about 6.1% of the full set was active somewhere.
D1 agonist: activates the human D1 dopamine receptor; 1% of 360,000 active; HEK293 T-REx D1 cells, calcium flux, agonist mode; activation, % at 2 µM; P21728; in the data active = activation above about 30%
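Inducible HEK293 T-REx D1 cells, force-coupled to calcium signalling, were plated at 4000 cells/well with tetracycline and held overnight at 30 C. After no-wash calcium dye loading, compound-evoked calcium rise over 180 s flagged agonists.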
DRD3 antagonist: blocks the human D3 dopamine receptor. P35462. D3R cells, DiscoveRx beta-arrestin luminescence, antagonist mode; active compounds read low. max response, negative = inhibition, %. 2.5% of 360,000 active; in the data active = max response below about -50%; inconclusive = no clear call, values can overlap the other calls
Target sequence (P35462 whole entry, looked up): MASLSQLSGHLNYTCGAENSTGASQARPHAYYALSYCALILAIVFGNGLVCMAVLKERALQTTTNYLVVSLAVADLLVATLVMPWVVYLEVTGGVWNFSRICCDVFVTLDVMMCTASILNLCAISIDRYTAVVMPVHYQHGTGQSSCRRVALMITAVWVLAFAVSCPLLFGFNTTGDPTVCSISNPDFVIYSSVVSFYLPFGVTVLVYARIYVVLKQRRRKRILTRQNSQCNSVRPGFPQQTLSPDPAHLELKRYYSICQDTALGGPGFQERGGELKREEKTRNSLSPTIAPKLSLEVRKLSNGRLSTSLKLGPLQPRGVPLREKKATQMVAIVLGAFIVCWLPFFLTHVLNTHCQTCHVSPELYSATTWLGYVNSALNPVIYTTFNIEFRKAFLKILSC
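Cells expressing the human receptor were seeded at 1500 cells/well, incubated overnight at 37 degrees C in 5% CO2, then exposed to library compounds with dopamine controls for 90 minutes at 37 degrees C before luminescent detection.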
ERG Ets-DNA blk: inhibitors of human ERG Ets domain-DNA interaction. Potency, µM (series often up to 76.9 µM), usual class: inhibitors. AID 624246. P11308. 0.028% of 370,000 active. fluorescence polarization, His-ERG Ets domain / labelled DNA; active = well fitted inhibition curve with a large enough effect in the polarisation, with a control signal flat; inconclusive = small, poorly fitted or top-dose-only effect, or effect the other way, or a change in a side signal; inactive = no such curve, though single readings can be large or run the other way; the % refers to the polarisation;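 note: polarization taken with two DNA probes labelled with fluorescein and Texas red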
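His-tagged ERG Ets domain (1 uM in the protein solution; 300mM KCl, 50mM Tris-HCl, 1mM EDTA, 1mM DTT, pH 7.5) received compound, then a probe mix of 5 nM fluorescein-DNA and 100nM Texas-615-DNA. Fluorescence polarization was read for both dyes.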
D3 ag: activates the human D3 dopamine receptor; P35462; AID 652048; D3R DiscoveRx beta-arrestin cells, luminescence, 90 min; 0.58% of 410,000 active; max activation, %; in the data active = max activation above about 30%
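Agonist mode: compounds and dopamine controls were applied to plated cells for 90 min at 37 degrees C after an overnight attachment at 1500 cells/well. Luminescent read-out followed 30 - 60 minutes at room temperature with DiscoveRx detection reagent.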
D1 PAM: human D1 dopamine receptor positive modulation | potentiation, % at 10 µM | 0.036% of 360,000 active | P21728 | HEK293 TREx D1 cells, calcium flux, dopamine EC20 potentiation | AID 504651; in the data active = potentiation above about 30%
D1 antagonist: blocks dopamine activation of the human D1 receptor | P21728 | HEK293 TREx D1 cells, calcium flux, dopamine EC80; active compounds read low | activity change, negative = inhibition, % at 10 µM | 3.2% of 360,000 active; in the data active = activity change below about -30%
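HEK293 T-REx cells expressing inducible, force-coupled D1 receptor; no-wash Ca dye, 30–90 min RT. Cmpd → 180 s read at 1 Hz → EC80 DA → 180 s read.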
Of the large screens only hits and unclear results are named; the others gave an inactive call; ! = not confirmed by another sample.

CCCCN(CC)CCNC(=O)c1cc2c(=O)n(C)c3ccccc3c2n1C	DRD3 antagonist -73
CCN(CC)S(=O)(=O)c1cccc(NC(=O)COC(=O)/C=C/c2cccs2)c1	D1 antagonist -31
COCCNC(=O)/C(C#N)=C/c1cc(C)n(-c2ccc(C)cc2)c1C	DRD3 antagonist inconclusive, D1 antagonist -64
Cc1c(C(=O)Nc2cccc(Cl)c2)oc2ccc(S(=O)(=O)N(C)C3CCCCC3)cc12	none (no result: DRD3 antagonist)
COc1cccc(CN(C)C(=O)c2cc(-c3ccc(OC)c(OC)c3)nc3ccccc23)c1	D3 ag 34
OC(c1cccc(CN2CCCCC2)c1)c1ncc(-c2cccc3ccccc23)[nH]1 (stereo unspecified)	DRD3 antagonist -54 (no result: D1 agonist, ERG Ets-DNA blk, D1 PAM, D1 antagonist)
COc1ccc(-c2cc(C(=O)NCCc3ccccc3)c3c(-c4ccc(Cl)cc4)[nH]nc3n2)cc1	none (no result: DRD3 antagonist)
COc1cc(/C=N/NC(=O)c2cc(-c3ccccc3)nc3ccccc23)ccc1O	none
Cc1cc(C)nc(/N=C2\NC(=O)CC(C(=O)O)N2c2ccc(Cl)cc2)n1 (stereo unspecified)	D1 antagonist -61.8
Cc1nc(-c2ccccc2)sc1C(=O)CSc1ccc(Br)cc1	DRD3 antagonist inconclusive, D1 antagonist -36
COc1ccc(Nc2nc(C)cc(-c3cc(-c4ccccc4)on3)n2)cc1	D3 ag 51.5 (no result: D1 agonist, D1 PAM, D1 antagonist)
CCOc1cc(C(=O)NCc2ccncc2)cc(OCC)c1OCC	DRD3 antagonist -100.2
Cc1cccc(N2CCN(CC(=O)NCC3CCCCC3)CC2)c1C	DRD3 antagonist -63.0
CC(Oc1ccc(Cl)cc1)C(=O)Nc1cccc(S(=O)(=O)N2CCCC2)c1 (stereo unspecified)	none (no result: D1 agonist, ERG Ets-DNA blk, D1 PAM, D1 antagonist)
Cc1cccc(C)c1NC(=O)CCS(=O)(=O)c1ccc2c(c1)n(C)c(=O)c(=O)n2C	D1 antagonist -36.3 (no result: DRD3 antagonist)
CCCNC(=O)C(Cc1cccc(Cl)c1)NC(=O)c1ccc(C#N)cc1 (stereo unspecified)	none
CCN(CC)CCCn1c2c(c(SCC(=O)Nc3nccs3)nc1=O)CCC2	D1 antagonist -56
COc1ccc2c(CC(=O)NNC(=O)c3ccc(C)cc3)coc2c1	none (no result: D1 agonist, D1 PAM, D1 antagonist)
Cc1cccc(C)c1NC(=S)N(Cc1ccccc1)Cc1cccs1	none
CCN(CC)c1ccc(N)cc1S(=O)(=O)Nc1ccccc1OC	D1 antagonist -31.5
Cc1ccc(NC(=O)COC(=O)CCc2ccc(S(=O)(=O)N3CCOCC3)cc2)cc1F	D1 antagonist -31
COC(=O)C1=NN(C(=O)c2ccccc2)C(O)(c2ccc([N+](=O)[O-])cc2)C1 (stereo unspecified)	D1 agonist 86
O=C(Cn1cnc2c(OCc3ccccc3)ncnc21)NCc1ccccc1	none (no result: D1 agonist, D1 PAM, D1 antagonist)
Cc1cc(C)cc(NC(=O)CN2C(=O)CSc3ccc(S(=O)(=O)N(C)C)cc32)c1	none (no result: DRD3 antagonist)
Cn1c(C(=O)NCCCN2CCc3ccccc3C2)cc2c(=O)n(C)c3ccccc3c21	DRD3 antagonist -70 (no result: D1 PAM)
O=C(Oc1cccc2cccnc12)c1cccc(N2C(=O)C3C4CCC(C4)C3C2=O)c1 (stereo unspecified)	DRD3 antagonist -88
O=C(Nc1ccccc1)C1CC(=O)N(Cc2ccccc2)C1 (stereo unspecified)	none
COc1ccc(-c2cc(C(=O)N3CCN(c4ccccc4)CC3)c3ccccc3n2)cc1	D1 antagonist -37
CC(C)c1ccccc1NC(=O)CNCCc1ccc(C(F)(F)F)cc1	D1 agonist 36
O=[N+]([O-])c1ccc(N2N=C(c3ccccc3)CC2c2ccccc2O)cc1 (stereo unspecified)	D1 agonist 63 (no result: DRD3 antagonist, ERG Ets-DNA blk, D3 ag)
Cc1ccc(/C=N/N2CCCCC2)o1	DRD3 antagonist inconclusive
Cc1ccc(C(=O)Nc2ccc(N3CCN(C)CC3)cc2)c(Cl)c1	D1 antagonist -33.4
Cc1cc(C)cc(OCc2nc(-c3cccnc3)no2)c1	D1 antagonist -30.4
OCC[C@H]1C[C@@H](O)[C@H](O)[C@@]2(CCCc3ccccc3O2)O1	none
CCOc1ccc(CN2CCN(Cc3cc4ccccc4[nH]3)CC2CCO)cc1 (stereo unspecified)	D1 agonist 41, D1 antagonist -30
Cc1ccc(-c2csc3ncnc(N4CCN(S(=O)(=O)c5cccs5)CC4)c23)cc1	none
Cc1cccc(NC(=S)N/N=C2/CCCCc3ccccc32)c1	DRD3 antagonist -89
CCOc1ccc(C(=O)Nc2nnc(C(C)C)s2)cc1OCC	none
COc1ccc(CCNC(=O)Nc2cccc([N+](=O)[O-])c2)cc1	D1 antagonist -33.9
O=C(Nc1csc([N+](=O)[O-])c1)Nc1c(Cl)cccc1Cl	D1 antagonist -45
CCOC(=O)c1c(NC(=O)/C=C/c2ccc(C)cc2)sc(C(C)=O)c1C	D1 antagonist -32.0 (no result: DRD3 antagonist)
CC(C)[C@H](NC(=O)c1ccccc1)C(=O)OCC(=O)NCC1CCCO1 (stereo partly specified)	none (no result: D1 agonist, D1 PAM, D1 antagonist)
O=C(Nc1ccc(F)cc1)c1cccnc1NCCc1ccccc1	D1 antagonist -33.2
O=c1cc(-c2ccc(O)cc2)oc2cc(O)c(C3OC(CO)C(O)C(O)C3O)c(O)c12 (stereo unspecified)	DRD3 antagonist -64
Cc1sc2ccccc2c1CNC[C@H]1O[C@@H](n2ccc(N)nc2=O)[C@H](O)[C@@H]1O	none (no result: D1 agonist, ERG Ets-DNA blk, D1 PAM, D1 antagonist)
COc1ccc(N2CCN(C(=O)CSc3nnc(NC(=O)C4CCC4)s3)CC2)cc1	D1 antagonist -32.0
COc1ccc(S(=O)(=O)N2CCC(C(=O)N[C@@H](C)C(=O)NCc3ccc(F)cc3)CC2)cc1	D1 antagonist -34.9
CSc1ccccc1NC(=O)c1c(Br)cnn1C	D1 antagonist -32.7
Cc1cccc(NC(=O)C2CCN(S(=O)(=O)c3ccc4c(c3)OCCO4)CC2)n1	DRD3 antagonist -53.6
O=C(CNC1CCN(Cc2ccccc2)CC1)Nc1ccc(S(=O)(=O)N2CCCCC2)cc1	DRD3 antagonist -82
COc1ccccc1CNC(=O)OCc1nccnc1C(=O)Nc1ccc(Br)cn1	D1 antagonist -35.4
CCOc1cc(N2CCOCC2)c(OCC)cc1NC(=O)c1cccc(N(C)C)c1	none
CCOC(=O)CC1C(=O)NCCN1C(=O)c1ccc(C)cc1 (stereo unspecified)	none
CCc1ccc(NC(=O)C2=CC(c3ccc4c(c3)OCO4)=NS(=O)(=O)N2C)cc1	none (no result: DRD3 antagonist)
CC(NC(=O)c1ccc(Br)cc1Br)c1ccccc1 (stereo unspecified)	none
Cc1ccccc1OCCC(=O)OCC(=O)Nc1ccc(C)c(S(=O)(=O)N2CCCCC2)c1	none (no result: D1 agonist, ERG Ets-DNA blk, D1 PAM, D1 antagonist)
Cc1cc([N+](=O)[O-])ccc1NC(=O)c1cc2ccccc2o1	none
O=C1[C@@H]2[C@H]3CC[C@H](C3)[C@@H]2C(=O)N1CCCCN1CCN(c2ncccn2)CC1	none (no result: D1 agonist, DRD3 antagonist, ERG Ets-DNA blk, D1 PAM, D1 antagonist)
Cc1ccc(S(=O)(=O)NCN2C(=O)c3ccccc3C2=O)cc1	none (no result: D1 agonist, ERG Ets-DNA blk, D1 PAM, D1 antagonist)
COC(=O)c1ccc(C(=O)OC)c(NC(=S)N2CCCC2)c1	none
COc1ccc(NC(=O)c2ccccc2Sc2ccc(NC(C)=O)nc2)cc1	none
COc1ccc(CNc2oc(/C=C/c3cc(OC)c(OC)c(OC)c3)nc2C#N)cc1	D1 agonist 40 (no result: DRD3 antagonist)
Cc1ccc(S(=O)(=O)N(C)C)cc1NC(=S)NCCCn1ccnc1	none
